# Assay results taken from PubChem BioAssay (NCATS).
# Results filed as inconclusive are left out. Values without a mark were called inactive. Activity calls are given as the source filed them. Calls follow the shape of the dose curve; as a rule, active = well fitted cell-killing curve with a large enough effect; inconclusive = small, poorly fitted or top-dose-only effect, or effect the other way; inactive = no such curve, though single readings can be large or run the other way.
# Experiment: Quantitative High-Throughput drug screen in 47 multiple myeloma cell lines against the NCATS MIPE library collection: KMS12BM_JCRB cell viability assay (AID 1918971); also: nearly all actives have a fitted effect of over 35% in size
# Conditions: KMS12BM myeloma viability, CellTiter-Glo ATP, 48 h; series mostly up to 45.8 µM; viability, % of DMSO: at the top concentration
# Text: PI: Beverly A. Mock Ph.D.
# Laboratory of Cancer Biology and Genetics,
# Center for Cancer Research, National Cancer Institute,
# National Institute of Health, Bethesda, Maryland
# Drug resistance and disease progression are common in multiple myeloma (MM) patients, underscoring the need for new therapeutic combinations. […] We hypothesized that effective combinations would reduce MYC expression and enhance p16 activity. […] These preclinical data identify potentially useful drug combinations for evaluation in drug-resistant MM and reveal potential mechanisms of combined drug sensitivity.
# Described herein is the primary MIPE qHTS used to cherrypick compounds. Validated compounds were then further tested for potential synergistic activiy.
# [1] Peat TJ, Gaikwad SM, Dubois W, Gyabaah-Kessie N, Zhang S, Gorjifard S, Phyo Z, Andres M, Hughitt VK, Simpson RM, Miller MA, Girvin AT, Taylor A, Williams D, D'Antonio N, Zhang Y, Rajagopalan A, Flietner E, Wilson K, Zhang X, Shinn P, Klumpp-Thomas C, McKnight C, Itkin Z, Chen L, Kazandijian D, Zhang J, Michalowski AM, Simmons JK, Keats J, Thomas CJ, Mock BA. Drug combinations identified by high-throughput screening promote cell cycle transition and upregulate Smad pathways in myeloma. Cancer Lett. 2023 Aug 1;568:216284. doi: 10.1016/j.canlet.2023.216284. Epub 2023 Jun 24. PMID: 37356470; PMCID: PMC10408729.
# SEQUENCE No. (e.g., 1, 2, 3, etc.); […] (e.g., Cells, Incubation, Reagent, etc.); VALUE and DESCRIPTION.
# 1; Cells; 5 uL; white, solid bottom 1536-well Greiner assay plate.
# 2; Compounds; 23 nL; Kalypsis pin tool (Wako USA) equipped with a 1536-well pin head to transfer to the assay plates.
# 3; Incubation; 48 hours; 37C incubation.
# 4; Reagent;5uL; CellTiter Glo (Promega).
# 5; Detector; 425V; Luminescence; Viewlux PerkinElmer.
# NOTES (numbers refer to Sequence numbers above)
# 1. The cell-based screening methods employed in this study were like those previously published. Briefly, the corresponding myeloma cell lines were screened in 1,536-well plates with 500 cells, 5-uL per well for inhibition of cell viability (assessed by measuring ATP levels with CellTiterGlo).
# 2. NCATS MIPE 4.0 library of approved and investigational drugs were added using the Kalypsis pin tool. Wells treated with DMSO only for 100% viability and media only wells for 0% viability were used as controls.
# 3. The assay plates were covered and incubated for 48 hours in a 37C, 5% CO2 incubator with controlled humidity.
# 4. After 48 hours, CellTilter-GloTM luminescent substrate mix (Promega) reagent was added to the assay plate and plates we incubated for 5 min at room temperature.
# 5. Signal was measured as median relative luminescence units on a ViewLux (PerkinElmer) multiplate reader.
# [1] Heske CM, Davis MI, Baumgart JT, Wilson K, Gormally MV, Chen L, Zhang X, Ceribelli M, Duveau DY, Guha R, Ferrer M, Arnaldez FI, Ji J, Tran HL, Zhang Y, Mendoza A, Helman LJ, Thomas CJ. Matrix Screen Identifies Synergistic Combination of PARP Inhibitors and Nicotinamide Phosphoribosyltransferase (NAMPT) Inhibitors in Ewing Sarcoma. Clin Cancer Res. 2017 Dec 1;23(23):7301-7311. doi: 10.1158/1078-0432.CCR-17-1121. Epub 2017 Sep 12. PMID: 28899971; PMCID: PMC6636827.
# Potency is read from the fitted curve at half-maximal effect.
Structure (SMILES),"viability, % of DMSO",Potency
Cc1[nH]c(=O)c(C#N)cc1-c1ccncc1,133%,
COc1ccc(-c2ccc3c(N4CCOC[C@H]4C)nc(N4CCOC[C@H]4C)nc3n2)cc1CO,,0.0118 µM (active)
CCOc1ccc(Cc2cc([C@@H]3O[C@H](CO)[C@@H](O)[C@H](O)[C@@H]3O)ccc2Cl)cc1,128%,
Cc1ccc(NC(=O)c2cccc(C(C)(C)C#N)c2)cc1Nc1ccc2ncn(C)c(=O)c2c1,,20.9 µM (active)
COc1cc(Nc2ncc3c(n2)-c2ccc(Cl)cc2C(c2c(F)cccc2OC)=NC3)ccc1C(=O)O,122%,
COc1ccc2nc(S(=O)Cc3ncc(C)c(OC)c3C)[nH]c2c1 (stereo not given),137%,
Clc1ccc(Nc2nnc(Cc3ccncc3)c3ccccc23)cc1,,20.9 µM (active)
O=C(O)COCCN1CCN(C(c2ccccc2)c2ccc(Cl)cc2)CC1 (stereo not given),138%,
CCCc1nn(C)c2c(=O)[nH]c(-c3cc(S(=O)(=O)N4CCN(C)CC4)ccc3OCC)nc12,,11.8 µM (active)
Cc1ccnc(NS(=O)(=O)c2ccc(NC(=O)Nc3ccc(S(=O)(=O)Nc4nccc(C)n4)cc3)cc2)n1,,6.62 µM (active)
CCOC(=O)N[C@@H]1CC[C@@H]2[C@@H](C1)C[C@H]1C(=O)O[C@H](C)[C@H]1[C@@H]2C=Cc1ccc(-c2cccc(F)c2)cn1,,20.9 µM (active)
Nc1nc2ccc(OC(F)(F)F)cc2s1,,16.6 µM (active)
Cc1cc(-c2ccc(CC(=O)Nc3ccc(-c4cccnc4)cc3)cc2)ccn1,,18.7 µM (active)
O=c1ncn2nc(Sc3ccc(F)cc3F)ccc2c1-c1c(Cl)cccc1Cl,,18.7 µM (active)
CCC(C)n1ncn(-c2ccc(N3CCN(c4ccc(OC[C@H]5CO[C@](Cn6cncn6)(c6ccc(Cl)cc6Cl)O5)cc4)CC3)cc2)c1=O (stereo not given in full),,3.32 µM (active)
CCCCCCCc1ccc(CCc2cccc(O)c2C(=O)O)cc1,,0.332 µM (active)
COc1ccc(COc2cc3oc(=O)c4cc(C(C)O)ccc4c3cc2OC)cc1 (stereo not given),,23.5 µM (active)
CCC(=O)N[C@H]1CC[C@H](C(=O)N(C)c2ccc(-c3nc4ccccc4o3)cc2)C1,114%,
NC[C@H](O)c1ccc(O)c(O)c1,,20.9 µM (active)
COc1ccc(CC2=NN3C([C@@H](CCc4ccccc4)[C@@H](C)O)=NC(C)C3C(=O)N2)cc1OC (stereo not given in full),129%,

Structure (SMILES),"viability, % of DMSO",Potency
CCOC(=O)C1=C[C@]2(CC)CCCN3CCc4c(n1c1ccccc41)[C@@H]32,,14.8 µM (active)
CC[C@@H](C)[C@H](NC(=O)[C@H](CC1CCCCC1)NC(=O)c1ccno1)C(=O)N1CCC2(CCc3ccccc32)CC1,,9.35 µM (active)
CCN(c1ccccc1)c1cc(NC)[n+](C)c(C)n1,,14.8 µM (active)
O=S(=O)(N=Cc1c(O)ccc2ccccc12)c1cccs1,158%,
O=C(Nc1cccnc1)N1CCC(Cc2cccc(Oc3ccc(C(F)(F)F)cn3)c2)CC1,,13.2 µM (active)
COc1ccc(-c2oc3cc(OC)ccc3c2C(=O)c2ccc(C#N)cc2)cc1,122%,
Cn1cnc([N+](=O)[O-])c1Sc1ncnc2nc[nH]c12,134%,
Cc1csc(NC(=O)c2sc3nc4c(c(C(F)(F)F)c3c2N)CCC4)n1,,16.6 µM (active)
Nc1ccc(S(=O)(=O)Nc2ccnn2-c2ccccc2)cc1,157%,
CCCCNc1cc(C(=O)O)cc(S(N)(=O)=O)c1Oc1ccccc1,138%,
Cc1c(CN2CCN(C(=O)C(C)C)CC2)sc2c(N3CCOCC3)nc(-c3cnc(N)nc3)nc12,,0.0296 µM (active)
N#CC[C@H](C1CCCC1)n1cc(-c2ncnc3[nH]ccc23)cn1,,23.5 µM (active)
C[C@H](NC(=O)Cc1cc(F)cc(F)c1)C(=O)N[C@@H]1C(=O)N(C)c2ccccc2-c2ccccc21,162%,
COc1ccccc1[C@H](c1cccc2ccccc12)[C@@](C)(C#N)C(=O)N1CCC(c2cccc(C(F)(F)F)c2)CC1,,2.35 µM (active)
N[C@@H]1CONC1=O,139%,
CCN(CC)CCCC(C)Nc1ccnc2cc(Cl)ccc12 (stereo not given),123%,
O=C1[C@H](Cc2ccc(O)cc2)N2C(=O)CCN(C(=O)NCc3ccccc3)[C@H]2CN1Cc1cccc2ccccc12,,4.18 µM (active)
OC(CN1CCC(Cc2ccc(F)cc2)CC1)c1ccc(Cl)cc1 (stereo not given),111%,
CC(C)(N)C(=O)N[C@H](COCc1ccccc1)C(=O)N1CCC2(CC1)CN(S(C)(=O)=O)c1ccccc12,,14.8 µM (active)
COc1cccc2cc(-c3nc(C4CCC(C(=O)O)CC4)n4ncnc(N)c34)[nH]c12 (stereo not given),,0.0743 µM (active)
